Test systems include SK-MEL-2 melanoma; EKVX NSCLC; SN12C renal; UO-31 renal; TK-10 renal; ACHN renal; CAKI-1 renal; A498 renal; CCRF-CEM leukemia; MOLT-4 leukemia; SR leukemia; RPMI-8226 leukemia; OVCAR-8 ovarian; OVCAR-5 ovarian; OVCAR-4 ovarian; SK-OV-3 ovarian; IGROV1 ovarian; OVCAR-3 ovarian; HS 578T breast; NCI/ADR-RES ovarian.
What all share (experiment): NCI-60 one-dose screen, 48 h (100 = growth as untreated, 0 = no growth, -100 = all killed)
What all share (conditions): 10 µM unless noted

Compounds without any hit were thinned out: in the full panel of roughly 83,000, 20% have a hit.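 The endpoint reported here, percent growth, reads 100 for growth as untreated, 0 for no net growth and -100 for all cells dead.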 Values without a mark were called inactive. Calls of active or inactive are those of the source. The calls were made as follows: active = growth percent below 10; inactive = the rest.

With `O=C1c2cccc3cccc(c23)C(=O)N1CCCCCN1CCN(CCCCCOc2ccc(-c3nc4ccc(N5CCOCC5)cc4[nH]3)cc2)CC1`, the growth in the experiment on SK-MEL-2 melanoma was 87.4%; in the experiment with EKVX NSCLC it was 105%; with SN12C renal, 108%; in the experiment with UO-31 renal, 4.03% (active); in the experiment with TK-10 renal it was 106%; in the experiment on ACHN renal, 111%. Moreover, the growth is 59.4% in the experiment with CAKI-1 renal; 117% in the experiment on A498 renal; -17.9% (active) in the experiment with CCRF-CEM leukemia; -54.4% (active) in the experiment with MOLT-4 leukemia; -44.1% (active) with SR leukemia; -59% (active) with RPMI-8226 leukemia. In addition, the growth in the experiment on OVCAR-8 ovarian was 10.6%; in the experiment on OVCAR-5 ovarian, 158%; with OVCAR-4 ovarian, 83.2%; with SK-OV-3 ovarian, 135%; in the experiment with IGROV1 ovarian, 44.3%; in the experiment on OVCAR-3 ovarian it was 105%. Further, the growth is 107% with HS 578T breast and 25.9% with NCI/ADR-RES ovarian.

Regarding `c1ccc(CCNc2ncnc3[nH]ncc23)cc1`, the growth with SK-MEL-2 melanoma is 127%; with EKVX NSCLC, 58.3%; with SN12C renal it was 92.7%; in the experiment with UO-31 renal it was 62.1%; in the experiment on TK-10 renal, 110%; in the experiment with ACHN renal, 89.2%. Also, the growth in the experiment with CAKI-1 renal is 90.4%; in the experiment with A498 renal, 104%; in the experiment with CCRF-CEM leukemia, 95.1%; with MOLT-4 leukemia, 124%; with SR leukemia, 107%; with RPMI-8226 leukemia, 67%. Further, the growth in the experiment on OVCAR-8 ovarian is 95%; in the experiment with OVCAR-5 ovarian it was 82.5%; in the experiment with OVCAR-4 ovarian it was 81.1%; with SK-OV-3 ovarian, 109%; with IGROV1 ovarian it was 83.5%; in the experiment on OVCAR-3 ovarian, 108%. For the same molecule, the growth in the experiment on HS 578T breast was 66.3%; with NCI/ADR-RES ovarian, 97.9%.

Regarding `COCCNc1ccc2c3c(cccc13)C(=O)N(CCN(C)C)C2=O`, the growth with SK-MEL-2 melanoma was -12.6% (active); in the experiment on EKVX NSCLC it was 22.5%; with SN12C renal it was 24.7%; in the experiment on UO-31 renal, 10.6%; with TK-10 renal, 20.5%; in the experiment on ACHN renal, 11.9%. Moreover, the growth in the experiment with CAKI-1 renal was -21.4% (active); in the experiment on A498 renal, 26.5%; in the experiment on CCRF-CEM leukemia, 8.36% (active); in the experiment with MOLT-4 leukemia it was -6.43% (active); in the experiment with SR leukemia, -40.1% (active); in the experiment with RPMI-8226 leukemia, -0.282% (active). The growth in the experiment with OVCAR-8 ovarian was 22.3%; with OVCAR-5 ovarian it was 30.5%; with OVCAR-4 ovarian, 31.6%; in the experiment on SK-OV-3 ovarian, 22.9%; with IGROV1 ovarian, 18.1%; in the experiment on OVCAR-3 ovarian it was 17.9%. Moreover, the growth was 50.8% with HS 578T breast and 31.4% in the experiment on NCI/ADR-RES ovarian.

As to `Nc1ccc(-c2cc3c(NCc4ccccc4)ncnc3s2)cc1`, the growth in the experiment on SK-MEL-2 melanoma is 85.1%; in the experiment with EKVX NSCLC it was 57.9%; in the experiment on SN12C renal, 72.6%; in the experiment on UO-31 renal, 58.5%; in the experiment with TK-10 renal, 50.2%; in the experiment with ACHN renal, 52.7%. In addition, the growth was 63.1% in the experiment with CAKI-1 renal; 52.6% with A498 renal; 81.9% in the experiment with CCRF-CEM leukemia; 83.7% in the experiment on MOLT-4 leukemia; 81.5% with SR leukemia; 62.6% with RPMI-8226 leukemia. Also, the growth in the experiment with OVCAR-8 ovarian is 94%; with OVCAR-5 ovarian it was 77%; in the experiment on OVCAR-4 ovarian it was 60.6%; with SK-OV-3 ovarian, 102%; with IGROV1 ovarian, 49.9%; in the experiment with OVCAR-3 ovarian, 80%. Besides, the growth in the experiment with HS 578T breast was 86.5%; in the experiment with NCI/ADR-RES ovarian, 80.7%.

Take `COc1ccc(/C=C\c2cc(OC)c(OC)c(OC)c2)cc1OCC(=O)Nc1ccc2nc(C)sc2c1`: the growth was -1.27% (active) in the experiment with SK-MEL-2 melanoma; 66.8% in the experiment on EKVX NSCLC; 51.8% with SN12C renal; 5.67% (active) in the experiment on UO-31 renal; 1.02% (active) with TK-10 renal; 47.1% in the experiment on ACHN renal. Further, the growth was 23% in the experiment with CAKI-1 renal; 80.1% in the experiment with A498 renal; 15.5% with CCRF-CEM leukemia; 22.7% in the experiment on MOLT-4 leukemia; 12.2% in the experiment on SR leukemia; -8.5% (active) with RPMI-8226 leukemia. Further, the growth in the experiment with OVCAR-8 ovarian was 9.11% (active); with OVCAR-5 ovarian, 112%; in the experiment on OVCAR-4 ovarian it was 43%; in the experiment with SK-OV-3 ovarian it was 78.5%; with IGROV1 ovarian, 25.2%; with OVCAR-3 ovarian, 41.6%. In addition, the growth in the experiment on HS 578T breast is 36.4%; in the experiment on NCI/ADR-RES ovarian, 0.808% (active).

With `CCN1CCC2(CC1)NC(=O)c1c(c3ccc(Cl)c(Cl)c3n1C)C2C#N` (stereo not given), the growth was 21.4% in the experiment with SK-MEL-2 melanoma; 68.8% in the experiment on EKVX NSCLC; 49.4% in the experiment on SN12C renal; 43% with UO-31 renal; 54.5% in the experiment on TK-10 renal; 45.6% with ACHN renal. In addition, the growth was 37.3% in the experiment with CAKI-1 renal; 3.01% (active) with A498 renal; 39.5% in the experiment with CCRF-CEM leukemia; 24.4% with MOLT-4 leukemia; 26.5% in the experiment with SR leukemia; 16.6% in the experiment with RPMI-8226 leukemia. Further, the growth is 76.9% in the experiment on OVCAR-8 ovarian; 74.3% in the experiment on OVCAR-5 ovarian; 63.8% in the experiment with OVCAR-4 ovarian; 87.6% with SK-OV-3 ovarian; 55.8% in the experiment on IGROV1 ovarian; 56.2% in the experiment on OVCAR-3 ovarian. Besides, the results for the growth with HS 578T breast and in the experiment with NCI/ADR-RES ovarian were 53.8% and 63.4%, respectively.

Regarding `O=C1CSC(=S)N1CCc1ccc(O)cc1`, the growth in the experiment on SK-MEL-2 melanoma is 103%; with EKVX NSCLC, 97.8%; in the experiment on SN12C renal, 81.6%; in the experiment with UO-31 renal, 60.3%; in the experiment with TK-10 renal it was 68.7%; in the experiment with ACHN renal, 91.4%. Further, the growth is 81.4% in the experiment with CAKI-1 renal; 97% in the experiment with A498 renal; 51.1% with CCRF-CEM leukemia; 93.4% in the experiment on MOLT-4 leukemia; 26.4% with SR leukemia; 37.9% with RPMI-8226 leukemia. In addition, the growth in the experiment on OVCAR-8 ovarian is 92.6%; in the experiment with OVCAR-5 ovarian, 101%; in the experiment with OVCAR-4 ovarian, 89.5%; in the experiment with SK-OV-3 ovarian it was 99.2%; in the experiment on IGROV1 ovarian, 101%; with OVCAR-3 ovarian it was 78.3%. Besides, the growth with HS 578T breast is 84.3%; in the experiment on NCI/ADR-RES ovarian, 94.7%.

These data come from PubChem BioAssay (NCI).
